Sm TGR inh – qHTS Assay for the Inhibitors of Schistosoma Mansoni Peroxiredoxins; purified TGR, DTNB reduction, TNB absorbance 405 nm; Potency, µM (highest dose often 114 µM), for the others: at the top dose activity change, negative = inhibition, most hits filed as inhibitors; 360,000 tested, 3% active; Schistosoma mansoni thioredoxin glutathione reductase (TGR), Q962Y6; note: nearly all actives have a fitted effect of over 60% in size
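Kinetic colorimetric format: TGR-catalysed, NADPH-driven DTNB reduction monitored via TNB absorbance. Enzyme dispensed at 20 nM; compound exposure 15 min at room temperature before reaction start.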
AmpC detergent – qHTS Inhibitors of AmpC Beta-Lactamase (assay with detergent); P00811; AmpC hydrolysis of nitrocefin, absorbance 480 nm, 0.01% Triton; Potency, µM (top dose mostly 114 µM), for the others: at the top dose activity change, negative = inhibition, usual class: inhibitors; 370,000 tested, 0.041% active; AID 485294, 2010;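 note: 0% = no-compound wells and -100% = no-enzyme wells; nearly all actives have a fitted effect of over 25% in size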
Target sequence (P00811 whole entry, looked up): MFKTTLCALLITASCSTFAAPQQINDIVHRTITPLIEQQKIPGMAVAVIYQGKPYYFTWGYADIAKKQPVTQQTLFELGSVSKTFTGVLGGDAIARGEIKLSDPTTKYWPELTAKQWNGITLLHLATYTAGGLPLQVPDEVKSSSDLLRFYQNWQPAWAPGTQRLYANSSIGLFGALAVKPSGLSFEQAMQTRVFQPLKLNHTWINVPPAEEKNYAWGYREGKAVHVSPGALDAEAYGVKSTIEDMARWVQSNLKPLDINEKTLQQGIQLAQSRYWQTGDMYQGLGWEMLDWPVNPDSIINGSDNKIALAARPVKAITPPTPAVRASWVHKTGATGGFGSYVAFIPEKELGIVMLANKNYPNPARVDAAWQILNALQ
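AmpC (5.3 nM in the dispensed reagent) in 20 mM phosphate pH 7.0 with 0.01% (detergent screen) or 0.0001% Triton X-100 was preincubated with compounds for 15 min at room temperature. Nitrocefin was then added from an 800 uM solution, and hydrolysis was followed at 480 nm.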
AmpC no deterg – qHTS Inhibitors of AmpC Beta-Lactamase (assay without detergent) | P00811 | AmpC nitrocefin hydrolysis, absorbance 480 nm, 0.0001% Triton | Potency, µM (highest dose often 57.1 µM), inactives show top-dose activity change, negative = inhibition, most hits filed as inhibitors | 330,000 tested, 0.52% active | AID 485341, 2010;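 note: plate controls were no compound for no effect and no enzyme for full effect; nearly all actives have a fitted effect of over 20% in size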
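AmpC (5.3 nM in the dispensed reagent) in 20 mM phosphate pH 7.0 with 0.01% (detergent screen) or 0.0001% Triton X-100 was preincubated with compounds for 15 min at room temperature. Nitrocefin was then added from an 800 uM solution, and hydrolysis was followed at 480 nm.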
Numbers without * were called inactive; [ ] = remark or other dose. Only some compounds are listed: those with a hit (about 3.3% of all), similar ones and a draw of the others. Calls come from the whole dose curve; as a rule, active = well fitted curve in the direction sought with a large enough effect; inconclusive = small, poorly fitted or top-dose-only effect, or another doubt; inactive = no such curve, though single readings can be large; an effect the other way counts as inactive or inconclusive. Unless noted, % is set by controls: 0 for no effect and ±100 for the full control effect; potency is the fitted concentration of half-maximal effect.

Results for O=C(O)CCNC(=O)/C(=C\c1ccco1)NC(=O)c1ccco1 ?
Sm TGR inh: inconclusive; AmpC detergent: inconclusive; AmpC no deterg: -16%

How did CCOC(=O)C1CCN(C(C(=O)NC2CCCCC2)c2ccc(OC)cc2)CC1 (configuration not stated) do in these assays?
Sm TGR inh: -1%; AmpC detergent: inconclusive; AmpC no deterg: -12%

How did COc1ccc(OC)c(NC(=O)CSc2cn(CC(=O)N3CCCCCC3)c3ccccc23)c1 do in these assays?
Sm TGR inh: 0%; AmpC detergent: 17%

What do the screens show for `COc1ccc(Nc2ncc(C(=O)Nc3cccc(OC)c3)c3ccccc23)cc1`?
Sm TGR inh: 21%; AmpC detergent: 6%

How did CN(C)Cc1c(O)ccc2c1O/C(=C\C=C\c1ccccc1)C2=O do in these assays?
Sm TGR inh: 11µM*; AmpC detergent: 1%; AmpC no deterg: 56%

Results for Cc1ccc(-c2nc(S(=O)(=O)c3ccc(C)cc3)c(N3CCN(c4ccccc4)CC3)o2)cc1 ?
Sm TGR inh: 2%; AmpC detergent: 12%

Results for Cc1ccc(C2CC(c3cccc(C)c3)n3ncnc3N2)cc1 (configuration not stated) ?
Sm TGR inh: 4%; AmpC detergent: -9%; AmpC no deterg: 19%

Results for O=C(NC1CCCC1)C(c1ccc(F)cc1)N(Cc1ccc(F)cc1)C(=O)CCl (configuration not stated) ?
Sm TGR inh: 5.6µM*; AmpC detergent: inconclusive; AmpC no deterg: -3%

What do the screens show for `CN(CCc1cn[nH]c1)C(=O)CC1C(=O)NCCN1Cc1ccccc1C(F)(F)F` (configuration not stated)?
Sm TGR inh: 35µM*; AmpC detergent: 1%; AmpC no deterg: 79%

Results for Cc1ncc(CO)c2c1Oc1nc(-c3ccccc3)nc(SCC(=O)Nc3cccc(C(F)(F)F)c3)c1C2 ?
Sm TGR inh: inconclusive; AmpC detergent: 3%

What do the screens show for `CCc1cnc2c(c1SCCC(C)C)c(=O)n(C)c(=O)n2C`?
Sm TGR inh: -4%; AmpC detergent: 3%

How did CC(C)NS(=O)(=O)c1ccc2nc(NC(=O)c3cncc(Br)c3)sc2c1 do in these assays?
Sm TGR inh: 0%; AmpC detergent: -8%

Results for O=C1NC(=S)S/C1=C\C=C\c1ccc([N+](=O)[O-])o1 ?
Sm TGR inh: 2.2µM*; AmpC detergent: -8%; AmpC no deterg: 11µM*

What do the screens show for `O=C(CC1N=C2c3ccccc3N=C(SCC(=O)Nc3cccc(C(F)(F)F)c3)N2C1=O)NCc1cccs1` (configuration not stated)?
Sm TGR inh: -8%; AmpC detergent: 8%

Results for COc1ccc2c(CNCCc3ccco3)c(C(=O)O)n(Cc3ccc(F)cc3)c2c1 ?
Sm TGR inh: inconclusive; AmpC detergent: -2%

Results for Oc1ccc(CN2CCc3ccccc3C2)c2cccnc12 ?
Sm TGR inh: 32µM*; AmpC detergent: -11%

How did COC(=O)c1ccc(NC(=O)CC2C(=O)N(c3ccc(Cl)cc3)C(=O)N2Cc2ccco2)cc1 (configuration not stated) do in these assays?
Sm TGR inh: -31%; AmpC detergent: -2%

What do the screens show for `Clc1ccc(-c2nnc(-c3ccco3)nc2N2CCCCC2)cc1`?
Sm TGR inh: 2.8µM*; AmpC detergent: -8%; AmpC no deterg: -39%

Results for O=S(=O)(NCC(c1ccco1)S(=O)(=O)c1cccs1)c1ccc(Cl)cc1 (configuration not stated) ?
Sm TGR inh: 0.1µM*; AmpC detergent: 3%

Results for N#CC(C#N)=Cc1cn(-c2ncc(C(F)(F)F)cc2Cl)c2ccccc12 ?
Sm TGR inh: 7.1µM*; AmpC detergent: -2%; AmpC no deterg: -8%

How did CNC(=O)COC(=O)c1ccc(NC(=O)CC#N)cc1 do in these assays?
Sm TGR inh: -24%; AmpC detergent: 1%; AmpC no deterg: -14%

What do the screens show for `Cc1ccnc(S(=O)(=O)Cc2ccc([N+](=O)[O-])cc2)n1`?
Sm TGR inh: inconclusive; AmpC detergent: 4%; AmpC no deterg: -15%

Results for CCCCCCCCCCCNC(=O)c1ccoc1C ?
Sm TGR inh: 18µM*; AmpC detergent: inconclusive; AmpC no deterg: -25%

How did Cc1ccc(NC(=O)CN2C(=O)c3cccnc3Sc3ccccc32)cc1C do in these assays?
Sm TGR inh: 1%; AmpC detergent: -3%

What do the screens show for `Cc1cc(N2CCCCC2)nc2ccc(NC(=O)/C=C/c3ccccc3OC(C)C)cc12`?
Sm TGR inh: 7%; AmpC detergent: 9%

Results for O=C(CN1CCN(c2ccc([N+](=O)[O-])cc2)CC1)c1ccccc1 ?
Sm TGR inh: 11µM*; AmpC detergent: -5%; AmpC no deterg: -58%

How did Cc1ccc(Cn2c(CNS(=O)(=O)c3ccc(Cl)s3)nc3cccnc32)cc1 do in these assays?
Sm TGR inh: 6%; AmpC detergent: 0%

How did CCc1nc2ccc(C(=O)Nc3ccc(NC(C)=O)cc3)cc2nc1CC do in these assays?
Sm TGR inh: 0%; AmpC detergent: -7%; AmpC no deterg: -5%

Results for Cc1nc(NC(=O)COC(=O)C(NC(=O)c2ccco2)C(C)C)c(Cl)cc1Cl (configuration not stated) ?
Sm TGR inh: 32µM*; AmpC detergent: 0%; AmpC no deterg: -32%

How did Cc1ccc(CN(C)C(=O)c2ccc(S(=O)(=O)N3CCCCCC3)cc2)o1 do in these assays?
Sm TGR inh: 50µM*; AmpC detergent: -3%; AmpC no deterg: 38%

How did Cc1ccc(N2C(=O)[C@@H]3C(c4cccnc4)=NO[C@@H]3C2=O)c(C)c1 do in these assays?
Sm TGR inh: inconclusive; AmpC detergent: -5%; AmpC no deterg: -20%

Results for COc1ccc(-c2nc(CS(=O)CC(=O)NC3CCCC3)c(C)o2)cc1 (configuration not stated) ?
Sm TGR inh: inconclusive; AmpC detergent: -12%; AmpC no deterg: 0%

Results for CCOc1ccc(NC(=O)C2CCN(S(=O)(=O)c3c(C)noc3/C=C/c3cccs3)CC2)cc1 ?
Sm TGR inh: -9%; AmpC detergent: 3%

How did CC(C)(C)OC(=O)N1CCC(c2c(C(=O)NCc3cccs3)cnn2-c2cccc(F)c2)CC1 do in these assays?
Sm TGR inh: 2%; AmpC detergent: 24%

Results for NC(=O)C1=C[C@H](c2ccccc2)C[C@H](OCc2ccc(CO)cc2)O1 ?
Sm TGR inh: inconclusive; AmpC detergent: -6%; AmpC no deterg: 7%

How did Cc1cc2c(cc1NC(=O)c1ccccc1C)n(C)c(=O)c(=O)n2C do in these assays?
Sm TGR inh: -2%; AmpC detergent: -3%

How did CCCn1ccc2c(OCC(=O)Nc3ccc(OC)c(OC)c3)cccc2c1=O do in these assays?
Sm TGR inh: -2%; AmpC detergent: 1%

Results for Cc1cccc(N2C(=O)CC(N3CCOCC3)C2=O)c1 (configuration not stated) ?
Sm TGR inh: 50µM*; AmpC detergent: inconclusive; AmpC no deterg: -13%

Source: PubChem BioAssay (National Center for Advancing Translational Sciences (NCATS))
